{"source": "the supplement of paper PMC11417369", "note": "The full ranking holds about 25,000 sequences; the median of “ln(normalized median fluorescence intensity)” is about 9.3, and the highest 2% start at about 10. The full list was thinned out, with the highest values kept by preference."}
{"test_system": "PF3D7_0420300 AP2 domain 1 (GST-tagged)", "assay": "gcPBM binding intensity (ln(normalized median fluorescence intensity)); higher = stronger DNA binding", "method_in_brief": "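Alexa488 anti-GST antibody, scanned at 488 nm, detected GST-tagged P. falciparum DNA-binding domains that had been expressed in E. coli and incubated for 1 h on an Agilent 4 × 180k array. The array carried primer-extended double-stranded 36-bp intergenic genomic probes and negative controls. Binding intensity is the highest Masliner-normalised natural-log median intensity across replicate spots of either orientation of each probe.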"}
{"sequence": "TTATACTTTGGGTGGTGTACTATATTATGCTTATAA [XGTACX_site1106]", "gcPBM binding intensity (ln)": 9.51}
{"sequence": "AATGTACACCCACCCACACACAAACAAATATATATA [CACACA_site5521]", "gcPBM binding intensity (ln)": 10.2}
{"sequence": "AAAAAAAATAAACACACACACATACCCATAAATATA [CACACA_site5980]", "gcPBM binding intensity (ln)": 10.1}
{"sequence": "TTATATATTAAGAAATGTACGAAAAAAAAAATTATA [XGTACX_site3893]", "gcPBM binding intensity (ln)": 9.2}
{"sequence": "CACAATGGTTTATATACACACTGTTGCAAATTCTTC [CACACA_site5659]", "gcPBM binding intensity (ln)": 9.45}
{"sequence": "AGTATAAATATATTATGTACATATATATTATACTTA [XGTACX_site2623]", "gcPBM binding intensity (ln)": 9.09}
{"sequence": "ATAATATAAACATACACACACACATATATATATATA [CACACA_site5591]", "gcPBM binding intensity (ln)": 10}
{"sequence": "TTTATATTATAATATAATAATGATCTTAATTTTTTT [XGTACX_negctrl_site100]", "gcPBM binding intensity (ln)": 8.91}
{"sequence": "GTATATAGTATGTAGAGTACTAATTTCCATATGTTC [XGTACX_site7816]", "gcPBM binding intensity (ln)": 9.25}
{"sequence": "TGTAATAATCTTCATTTCTTTTTTTTTTTTTTTTGT [CACACA_negctrl_site1388]", "gcPBM binding intensity (ln)": 8.96}
{"sequence": "TACATAAATTAAAACACACACACACCCAAAAAAAAA [CACACA_site2261]", "gcPBM binding intensity (ln)": 10.1}
{"sequence": "TATATAACTGTCTTCACACACACATATAAATAAATA [CACACA_site7317]", "gcPBM binding intensity (ln)": 9.77}
{"sequence": "TTGGTTATACAACACATGCACACGTAAATAAATATT [CACACA_site3841]", "gcPBM binding intensity (ln)": 9.38}
{"sequence": "CCTTTATAATTGGAAACACACATATAAAGTATATAT [CACACA_site3900]", "gcPBM binding intensity (ln)": 9.2}
{"sequence": "TTATATTAATTTTGTTGTACTATTTGTGCATTAAAT [XGTACX_site4790]", "gcPBM binding intensity (ln)": 9.21}
{"sequence": "TATACATACCCACCCACACACAAAAAAAAAAAAAAA [CACACA_site4632]", "gcPBM binding intensity (ln)": 9.68}
{"sequence": "AAAAAAAAAAAACACACACACACACCCATATATAAA [CACACA_site1170]", "gcPBM binding intensity (ln)": 10.2}
{"sequence": "CAGTAGTATATACTATGTACATATTTATATTATATT [XGTACX_site4964]", "gcPBM binding intensity (ln)": 9.22}
{"sequence": "TAAATTTATAAATCACGTACATATTTATTTATATTT [XGTACX_site4532]", "gcPBM binding intensity (ln)": 9.19}
{"sequence": "CTATTTCATAAACACACACACACAAACAAACATATA [CACACA_site8234]", "gcPBM binding intensity (ln)": 10.4}
{"sequence": "ATAACATATATATATACACACACATATATATATGAA [CACACA_site7983]", "gcPBM binding intensity (ln)": 9.79}
{"sequence": "ATGTACCTATTTCATACACACACACCCACAAACAAA [CACACA_site8232]", "gcPBM binding intensity (ln)": 10}
{"sequence": "CATATAAATATATATACACACACACCGTAATACATA [CACACA_site9158]", "gcPBM binding intensity (ln)": 10.2}
{"sequence": "AAATGAAAGAACAGCACACATATATATTATATATAA [CACACA_site2002]", "gcPBM binding intensity (ln)": 9.63}
{"sequence": "TTTTTGCAAAAAGAAATAATTTTATTTTAGTTCGGA [CACACA_negctrl_site1718]", "gcPBM binding intensity (ln)": 8.78}
{"sequence": "AAAAAAAAAAAAAACACACACATATATATATATATA [CACACA_site1891]", "gcPBM binding intensity (ln)": 9.55}
{"sequence": "TATATATTAAACTTTGCACACATAATTTAACTACAA [CACACA_site3440]", "gcPBM binding intensity (ln)": 9.4}
{"sequence": "CAATTTATAAAGAAAACACACATATACCTATATACA [CACACA_site6710]", "gcPBM binding intensity (ln)": 9.55}
{"sequence": "ACATATAAAATATATACACACATATAAATACATTAA [CACACA_site3867]", "gcPBM binding intensity (ln)": 9.75}
{"sequence": "GTTAATATTTTTGGGGGTACTTAAAAAAAAAAAAAA [XGTACX_site1477]", "gcPBM binding intensity (ln)": 9.22}
{"sequence": "CGAACAAACAAATAAACACACAAAAAAAAATATATA [CACACA_site1825]", "gcPBM binding intensity (ln)": 9.61}
{"sequence": "CGCACACGCAGACACACACACACATATAAATAAATA [CACACA_site7101]", "gcPBM binding intensity (ln)": 9.86}
{"sequence": "AAAAATATAATATAATGTACACATAAACAAAAAAAA [XGTACX_site3658]", "gcPBM binding intensity (ln)": 9.58}
{"sequence": "ATAGACAGCGCACAAACACACAAACACGCACGCACA [CACACA_site6349]", "gcPBM binding intensity (ln)": 9.6}
{"sequence": "TATAAACACCCATATAAACACACATATAAACCAACA [CACACA_site8790]", "gcPBM binding intensity (ln)": 9.79}
{"sequence": "GGAATATAAATACATACACACATATATATATATATA [CACACA_site4998]", "gcPBM binding intensity (ln)": 9.44}
{"sequence": "TATATTAACAAAATGGTGCAATAATTTCTATATTGT [GTGCAC_site9430]", "gcPBM binding intensity (ln)": 9.21}
{"sequence": "CACAAACAAAAACACACACACACACCCACAAAAATG [CACACA_site2429]", "gcPBM binding intensity (ln)": 10.1}
{"sequence": "CATATAAAAAGACACACACACACATATATATATATA [CACACA_site940]", "gcPBM binding intensity (ln)": 10}
{"sequence": "TTTCTTTTTTTTTTTATTTACCTGAATTATGTATTA [TGCATGCA_negctrl_site345]", "gcPBM binding intensity (ln)": 9.24}
{"sequence": "TTAATTATATTATGCACACACAATTGGAAAAAAAAT [CACACA_site1958]", "gcPBM binding intensity (ln)": 9.64}
{"sequence": "AATAAAGCAATAAATACACACATATATATATATATA [CACACA_site2934]", "gcPBM binding intensity (ln)": 9.31}
{"sequence": "ATATCTTATGTTATCACACACACACGCACAAAACAG [CACACA_site6800]", "gcPBM binding intensity (ln)": 10.2}
{"sequence": "AATATAAAAAATAATACACACACATGGCGACAAAAT [CACACA_site8765]", "gcPBM binding intensity (ln)": 10.2}
{"sequence": "TATATATTGCCCTTCACACACACACCCATATATATA [CACACA_site2493]", "gcPBM binding intensity (ln)": 10.2}
{"sequence": "TACATACACGGACACACACACATATATATATATATA [CACACA_site5883]", "gcPBM binding intensity (ln)": 9.95}
{"sequence": "ATTTAATTTTTTTTTAAACACACATTTTTTTATTTA [CACACA_site8880]", "gcPBM binding intensity (ln)": 9.36}
{"sequence": "TGGTAATACCCATACACACACACATACACATATATA [CACACA_site8877]", "gcPBM binding intensity (ln)": 10.1}
{"sequence": "TATTTATAATTATAATAATATATATATATATATATA [TGCATGCA_negctrl_site173]", "gcPBM binding intensity (ln)": 8.83}
{"sequence": "TTTATATAATTTTAATGTACATATATATATATAAAT [XGTACX_site4381]", "gcPBM binding intensity (ln)": 8.98}
{"sequence": "ATATATACATATAACACACACATATATATATATATA [CACACA_site2575]", "gcPBM binding intensity (ln)": 9.56}
{"sequence": "AATATATAAGTGTTGTGTACTAAAGTATTTTCCTAT [XGTACX_site1622]", "gcPBM binding intensity (ln)": 9.5}
{"sequence": "AACTTTGGCAAACACACACACACACCCACACCCACA [CACACA_site588]", "gcPBM binding intensity (ln)": 10.3}
{"sequence": "AAATTTGGCAAACACACACACACACCCACAGAGACA [CACACA_site4490]", "gcPBM binding intensity (ln)": 10.3}
{"sequence": "TAAATATATAAATACACACACACCAAAGCAATAGAT [CACACA_site5605]", "gcPBM binding intensity (ln)": 10.2}
{"sequence": "TAGTGTATGATAATATGTACATACATTTATATAATA [XGTACX_site6330]", "gcPBM binding intensity (ln)": 9.11}
